# According to PubChem BioAssay (NCATS):
# Results filed as inconclusive are left out. Active and inactive are the calls of the source. Calls follow the shape of the dose curve; as a rule, active = well fitted inhibition curve with a large enough effect; inconclusive = small, poorly fitted or top-dose-only effect; inactive = flat fitted curve, though single readings scatter.
# System: NIH3T3
# Experiment: qHTS assay to identify novel small-molecules to repurpose for Merkel cell carcinoma treatment (AID 1296009); also: nearly all actives have a fitted effect of over 60% in size
# Details: MCC and control cell lines, CellTiter-Glo viability, 72 h; at 44.8 µM (top of the series) unless noted
# Procedure, shortened: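 Viability readout: ATP luminescence (CellTiter-Glo) after 72 hr drug exposure at 37 degree celsius. Dose-response format was 8 points for NPC and 11 points for MIPE; data normalized to in-plate controls.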
row,Compound,outcome
1,CC(=O)OCC(=O)O[C@@H]1[C@H]2[C@@H](OC(=O)c3ccccc3)[C@@H](C)C[C@]2(O)[C@H](OC(C)=O)C2(C)[C@H]3CC(C)(C)C(=O)[C@@H]3CC1(OC(C)=O)[C@@H]2OC(C)=O (some centres undefined),inactive [at 17.4 µM]
2,CC1(O)CCC2C(C(=O)O)=COC(OC3OC(CO)C(O)C(O)C3OC(=O)/C=C/c3ccc(O)cc3)C21 (centres undefined),inactive [at 17.4 µM]
3,CC(=O)NC(CCC(=O)O)C(=O)NCCc1ccc(O)cc1 (centres undefined),inactive
4,COC(=O)C1C(c2ccc(O)cc2)C(C(=O)OC)C1c1ccc(O)cc1 (centres undefined),inactive
5,C=C(C)C(=O)O[C@H]1C[C@@](C)(OC(C)=O)[C@@]2(O)CC[C@@](C)(O)[C@H](OC(C)=O)[C@@]23OC(=O)C(COC)=C13,inactive [at 17.4 µM]
6,CC1(C)CC(=O)N(CCCCN2CCN(c3ncccn3)CC2)C(=O)C1,inactive
7,COc1ccc2c(c1)OC[C@]1(O)c3cc4c(cc3O[C@H]21)OCO4,inactive
8,CC(CCC1(O)OC2CC3C4CCC5CC(O[C@@H]6O[C@H](CO)[C@@H](O)[C@H](O)[C@H]6O[C@@H]6OC[C@@H](O)[C@H](O)[C@H]6O)C(O)CC5(C)C4CCC3(C)C2C1C)CO[C@@H]1O[C@H](CO)[C@@H](O)[C@H](O)[C@H]1O (some centres undefined),inactive [at 9.27 µM]
9,COc1cc(CCc2ccccc2)c(C(=O)O)c2c1CC(C(C)(C)O)O2 (centres undefined),inactive
10,CCCC1=CC2=C(CO1)C(=O)C(C)(OC(=O)c1c(C)cc(OC)cc1O)C(O)C2 (centres undefined),inactive [at 17.4 µM]
11,C[C@@H]1O[C@@H](O[C@@H]2[C@@H](O)[C@H](O[C@@H]3[C@@H](O)[C@@H](O)[C@H](O[C@H]4[C@H](OC(=O)[C@]56CCC(C)(C)C[C@H]5C5=CCC7[C@@]8(C)C[C@H](O)[C@H](O[C@@H]9O[C@@H](C)[C@H](O)[C@@H](O)[C@H]9O)[C@@](C)(CO)C8CC[C@@]7(C)[C@]5(C)C[C@H]6O)O[C@H](C)[C@H](O)[C@@H]4O)O[C@H]3C)OC[C@H]2O)[C@H](O)[C@H](O)[C@H]1O (some centres undefined),inactive [at 9.27 µM]
12,CCS(=O)(=O)N1CCC([C@@H](C)n2c(C)c(C(=O)NCc3c(OC)cc(C)[nH]c3=O)c3ccccc32)CC1,inactive
13,C/C=C1\[C@H](O[C@@H]2O[C@H](CO)[C@@H](O)[C@H](O)[C@H]2O)OC=C(C(=O)OC)[C@H]1CC(=O)OC,inactive [at 17.4 µM]
14,O=C(O[C@H]1[C@@H]2C[C@@H]3OC[C@@](O)([C@H]2[C@H](O[C@@H]2O[C@H](CO)[C@@H](O)[C@H](O)[C@H]2O)O3)[C@@H]1O)c1ccccc1,inactive [at 17.4 µM]
15,CC1CCC2C(C)(C)C(O)CCC2(C)C12Cc1c(O)cc3c(c1O2)C(N)=NC3 (centres undefined),inactive
16,C=CC(C)(C)O[C@@H]1O[C@H](CO[C@@H]2OC[C@](O)(CO)[C@H]2O)[C@@H](O)[C@H](O)[C@H]1O,inactive
17,CCCC(N[C@@H](C)C(=O)N1[C@H](C(=O)O)C[C@@H]2CCCC[C@@H]21)C(=O)OCC (some centres undefined),inactive
18,O=C(O)c1ccc(CCCc2ccc(OCCc3ccc(F)cc3)cc2)o1,inactive
19,Cc1[nH]cnc1C1CCN(c2nc3cccc4c3n2CCC4=O)CC1,inactive
20,C[C@@H]1O[C@@H](O[C@@H]2[C@@H](O)[C@H](O[C@@H]3[C@@H](O)[C@@H](O)[C@H](O[C@H]4[C@H](OC(=O)[C@]56CCC(C)(C)C[C@H]5C5=CCC7[C@@]8(C)C[C@H](O)[C@H](O[C@@H]9O[C@H](C(=O)O)[C@@H](O)[C@H](O)[C@H]9O)[C@@](C)(CO)C8[C@H](O)C[C@@]7(C)[C@]5(C)CC6)OC[C@H](O)[C@@H]4O)O[C@H]3C)OC[C@H]2O)[C@H](O)[C@H](O)[C@H]1O (some centres undefined),inactive [at 9.27 µM]

row,Compound,outcome
1,CC1(C)CC2C(O)C3=C(CC(C)(O)C2C1)C(=O)OC3O (centres undefined),inactive
2,CC(C)=CC/C=C(/C)[C@H]1CC[C@]2(C)[C@@H]1[C@H](O)CC1[C@@]3(C)CC[C@H](O)C(C)(C)[C@@H]3[C@@H](O[C@@H]3O[C@H](CO)[C@@H](O)[C@H](O)[C@H]3O[C@@H]3O[C@@H](C)[C@H](O)[C@@H](O)[C@H]3O)C[C@]12C (some centres undefined),inactive [at 17.4 µM]
3,O=C(/C=C/c1ccc(O)cc1)OCC1=C[C@@H](O)[C@@H]2C=CO[C@@H](O[C@@H]3O[C@H](CO)[C@@H](O)[C@H](O)[C@H]3O)[C@H]12,inactive [at 17.4 µM]
4,O=C(O[C@H]1[C@@H]2C=CO[C@@H](O[C@@H]3O[C@H](CO)[C@@H](O)[C@H](O)[C@H]3O)[C@@H]2[C@@]2(CO)O[C@@H]12)c1ccc(O)c(O)c1,inactive [at 17.4 µM]
5,O=C(O)C[C@H]1CCC(=O)[C@@H]1C/C=C\CCOC1OC(CO)C(O)C(O)C1O (some centres undefined),inactive
6,CC(=O)OC1C(O)C(C)=C(CCC(C)CC(=O)O)C2(C)CCCC(C)(C)C12 (centres undefined),inactive
7,Cc1ncc([N+](=O)[O-])n1CC(O)CN1CCOCC1 (centres undefined),inactive
8,COc1cc2c(cc1O)C1(Cc3ccc4c(c3C1=O)OCO4)N(C)CC2 (centres undefined),inactive
9,COC(=O)[C@H](CC1C=NC=N1)NCC12CC3CC(CC(C3)C1)C2 (some centres undefined),inactive
10,CCOC(=O)c1ccc(N(C)c2csc(-c3ccccc3)n2)cc1,inactive
11,C/C1=C\C[C@H](O[C@@H]2O[C@H](CO)[C@@H](O)[C@H](O)[C@H]2O)/C(C)=C/[C@H]2OC(=O)[C@H](C)[C@@H]2CC1,inactive [at 17.4 µM]
12,COc1ccc(C(=O)O[C@H]2CC(C)=CC[C@@]3(C)[C@@H](OC(C)=O)C[C@@](O)(C(C)C)[C@H]23)cc1,inactive [at 17.4 µM]
13,CC/C=C\C[C@H]1C(=O)C=C[C@@H]1CCCCCCCC(=O)O,inactive
14,CC1CC(=O)C2=C(O1)OC1(C)CCC3C(C)(C)C=CC(=O)C3(C)C1C2 (centres undefined),inactive
15,CC1(CO)CC2C(O)C(=O)C3(CO)CC3(C)C2C1 (centres undefined),inactive
16,CCn1nnnc1NCc1ccc(C(C)C)cc1,inactive
17,CCNC(=O)CCC/C=C\C[C@@H]1[C@@H](/C=C/C(O)CCc2ccccc2)[C@@H](O)C[C@@H]1O (some centres undefined),inactive
18,CN[C@@H]1[C@@H](O)[C@@H](O[C@@H]2[C@@H](O)[C@H](O[C@H]3O[C@H](CN)[C@@H](O)[C@H](O)[C@H]3O)[C@@H](N)C[C@H]2NC(=O)[C@@H](O)CN)OC[C@]1(C)O,inactive
19,CC1(C)OC(=O)C(OCC2CC2)=C1c1ccc(S(C)(=O)=O)cc1,inactive
